Source: PubChem BioAssay (NCATS)
Inconclusive results are not listed. The source made the active and inactive calls. Calls follow the shape of the dose curve; as a rule, active = well fitted cell-killing curve with a large enough effect; inconclusive = small, poorly fitted or top-dose-only effect; inactive = flat fitted curve, though single readings scatter. Residues, ends and D or L forms follow the SMILES beside them. *: point of attachment. Cbz = O=C(OCc1ccccc1)*
Potency is read from the fitted curve at half-maximal effect.

Assay: qHTS of pediatric cancer cell lines to identify multiple opportunities for drug repurposing: Primary screen for RD cells (AID 1347104); also: nearly all actives have a fitted effect of over 55% in size
Settings: RD rhabdomyosarcoma viability, CellTiter-Glo luminescence, 48 h; series mostly up to 46 µM
From the text: Drug repurposing or repositioning has been offered as a strategy for drug development in oncology programs. This approach has special potential for childhood cancers and other rare or orphan diseases, where the expected return on new drug development has been a disincentive to pharmaceuticals. […] In this project we exploit the poly-pharmacology of drugs to discover new indications via phenotypic screening of a panel of 19 well-characterized cell lines derived from solid tumors seen in children and adolescents. The goal is to identify approved drugs with previously unrecognized anticancer properties that has the potential to reveal new mechanisms and biological processes involved in carcinogenesis or drug resistance. We employed a titration-based paradigm (quantitative high-throughput screening or qHTS), where all compounds were tested at multiple concentrations for their effect on cell viability. Concentration-response curves (CRCs) were derived directly from the primary screen, and both potency and efficacy values were used to identify compounds with robust bioactivity profiles. We screened the NIH Chemical Genomics Center (NCGC) Pharmaceutical Collection (NPC) and Mechanism Interrogation Plate (MIPE) small molecule collections of approved and investigational compounds against these cell lines; and measured metabolically active cells after 48 hours of compound treatment as a proxy for cell viability. […] Assay Submitter: Nathalia J. Martinez, National Center for Advancing Translational Sciences, National Institutes of Health, Rockville, MD, USA; email: natalia.martinez@nih.gov Shen, M et al. Quantitative high-throughput phenotypic screening of pediatric cancer cell lines identifies multiple opportunities for drug repurposing. Oncotarget 2017 Dec 19;9(4):4758-4772. PMID 29435139.
The cells were obtained from University of North Carolina (UNC), Pediatric Preclinical Testing Program (PPT), and Coriell Institute (CI). qHTS cell viability assay: Cells were assayed in growth media at a density of 500-1,000 cells/well. Five microliters of cells were dispensed into 1,536-well, white, solid-bottom, TC-treated plates (Greiner Bio One) using a multidrop dispenser and incubated at 37 degrees C, 5% CO2, under a humidified atmosphere for 5 hours. Twenty-three nanoliters of compounds and controls (neutral control DMSO or positive control bortezomib at final concentration of 2.3 µM) were subsequently transferred by Kalypsys pintool. For primary screens, the MIPE collection was tested at 11-point dilutions (final concentrations range from 0.78 nM to 46 µM) and the NPC collection at 8-point dilutions (final concentrations range from 0.59 nM to 46 µM). Compounds tested in follow-up screens were assayed at 11-point dilutions. Cells were incubated for 48 hours, followed by addition of 3 µL of CellTiter-Glo (Promega). After a 15 min incubation at room temperature, samples were analyzed for luminescence intensity using a ViewLux High-throughput CCD imager equipped with clear filters.
For `COc1cccc2c1C(=O)c1c(O)c3c(c(O)c1C2=O)C[C@@](O)(C(=O)CO)C[C@H]3O[C@H]1C[C@H](N)[C@H](O)[C@H](C)O1`, the Potency was 0.833 µM (active).
With `C[C@H](NC(=O)Cc1cc(F)cc(F)c1)C(=O)N[C@H](C(=O)OC(C)(C)C)c1ccccc1` the Potency was “inactive”.
In the case of `C[C@@]12C[C@@]3(O)O[C@@H](O1)[C@]1(COC(=O)c4ccccc4)[C@@H]3C[C@@]12O[C@@H]1O[C@H](CO)[C@@H](O)[C@H](O)[C@@H]1O`, the Potency is reported as “inactive”.
For `CCCCCN=C(N)NN=Cc1c[nH]c2ccc(OC)cc12`, the Potency was 18.7 µM (active).
For `Cc1noc(-c2ccc(CSCCC(=O)O)cc2)c1NC(=O)OC(C)c1ccccc1Cl` (stereo not given), the Potency was “inactive”.
In the case of `Cn1cc(CNCC2CCN(c3ncc(C(=O)NO)cn3)CC2)c2ccccc21`, the Potency is reported as 0.187 µM (active).
With `CC(=O)N[C@H]1[C@@H]([C@H](O)[C@H](O)CO)OC(C(=O)O)=C[C@@H]1N=C(N)N` the Potency was “inactive”.
In the case of `CCCCCCCCCCCCc1ccc(S(=O)(=O)Nc2nncs2)cc1`, the Potency is reported as “inactive”.
For `COc1cc(CCc2cc(NC(=O)c3ccc(N4C[C@@H](C)N[C@@H](C)C4)cc3)n[nH]2)cc(OC)c1`, the Potency was 16.6 µM (active).
For `c1cncc(CN2CCC(n3ncc4c(N5CCOCC5)nc(-c5ccc6[nH]ccc6c5)nc43)CC2)c1`, the Potency was 6.62 µM (active).
In the case of `C[N+]1(C)[C@@H]2C[C@@H](OC(=O)C(O)(c3cccs3)c3cccs3)C[C@H]1[C@@H]1O[C@@H]12`, the Potency is reported as “inactive”.
With `OC[C@@H](O)[C@@H](O)[C@H](O)[C@@H](O)CO` the Potency was “inactive”.
For `CC(=O)N[C@@H]1[C@H](O[C@@H]2c3ccc(c(Cl)c3)Oc3cc4cc(c3O[C@H]3O[C@H](CO)[C@@H](O)[C@H](O)[C@H]3NC(=O)CCCCCCCC(C)C)Oc3ccc(cc3Cl)C[C@H]3NC(=O)[C@H](N)c5ccc(O)c(c5)Oc5cc(O)cc(c5)[C@H](NC3=O)C(=O)N[C@H]4C(=O)N[C@H]3C(=O)N[C@@H]2C(=O)N[C@@H](C(=O)O)c2cc(O)cc(O[C@H]4O[C@H](CO)[C@@H](O)[C@H](O)[C@H]4O)c2-c2cc3ccc2O)O[C@H](CO)[C@@H](O)[C@@H]1O`, the Potency was “inactive”.
In the case of `CCc1cnn2c(NCc3ccc[n+]([O-])c3)cc(N3CCCC[C@@H]3CCO)nc12`, the Potency is reported as 0.0332 µM (active).
For `N#Cc1c(C2CCNCC2)cc(-c2c(O)cccc2OCC2CC2)nc1N`, the Potency was 16.6 µM (active).
For `COc1ccc([C@@H]2CNC(=O)C2)cc1OC1CCCC1`, the Potency was 3.32 µM (active).
For `Cn1cnc(=N)c2[nH]cnc21`, the Potency was 0.935 µM (active).
In the case of `Cc1cnn(C)c1C(=O)Nc1cc(Nc2ccc3c(C=Cc4ccccn4)n[nH]c3c2)ccc1F`, the Potency is reported as 18.7 µM (active).
With `COc1cccc2c1C(=O)c1c(O)c3c(c(O)c1C2=O)C[C@@](O)(C(=O)CO)C[C@@H]3O[C@H]1C[C@H](N)[C@@H](O)[C@H](C)O1` the Potency was 0.935 µM (active).
With `COc1cc2c(cc1OC)[C@@H]1C(=O)c3ccc4c(c3O[C@@H]1CO2)C=CC(C)(C)O4` the Potency was 0.264 µM (active).
In the case of `CCCCOc1ccc(C(=O)Nc2ccc(F)cc2F)cc1`, the Potency is reported as “inactive”.
For `CC(=O)O[C@H]1C[C@@H]2CC[C@H]3[C@H]4C[C@H]([N+]5(C)CCCCC5)[C@@H](OC(C)=O)[C@@]4(C)CC[C@@H]3[C@@]2(C)C[C@H]1N1CCCCC1`, the Potency was “inactive”.
With `CO[C@@H]1[C@@H](O)[C@H](O)[C@@H](n2c3c(Cl)cccc3c3c4c(c5c6cccc(Cl)c6[nH]c5c32)C(=O)NC4=O)O[C@@H]1CO` the Potency was 2.64 µM (active).
With `Cc1ccc([N+](=O)[O-])cc1S(=O)(=O)N(C)N=Cc1cnc2ccc(Br)cn12` the Potency was 0.0743 µM (active).
For `C=Cc1c(C)c2cc3nc(cc4[nH]c(cc5nc(cc1[nH]2)C(C)=C5CCC(=O)O)c(CCC(=O)OC)c4C)[C@@]1(C)C3=CC=C(C(=O)OC)[C@H]1C(=O)OC`, the Potency was 0.105 µM (active).
With `OCCNC1CCCc2c1[nH]c1ccc(-c3ccccc3)cc21` (stereo not given) the Potency was 33.2 µM (active).
With `CN(C)c1ccc(C(=O)NCCCCCCC(=O)NO)cc1` the Potency was 2.09 µM (active).
In the case of `NC(=O)Nc1sc(-c2ccc(F)cc2)cc1C(N)=O`, the Potency is reported as 1.66 µM (active).
In the case of `Cc1ccccc1C(=O)Nc1ccc(C(=O)N2CCCC(O)c3cc(Cl)ccc32)c(C)c1` (stereo not given), the Potency is reported as “inactive”.
For `COc1cc(OC)c(NC(=O)Nc2cc(C)on2)cc1Cl`, the Potency was “inactive”.
For `CC(C)(C)[N+]([O-])=Cc1ccc(S(=O)(=O)O)cc1S(=O)(=O)O`, the Potency was “inactive”.
For `CN(C)CCN1C(=O)c2cccc3cc(N)cc(c23)C1=O`, the Potency was 18.7 µM (active).
In the case of `Nc1ccn(C2CO[C@H](CO)O2)c(=O)n1` (stereo not given in full), the Potency is reported as “inactive”.
With `NC(=NCCCCCCN=C(N)N=C(N)Nc1ccc(Cl)cc1)N=C(N)Nc1ccc(Cl)cc1` the Potency was 11.8 µM (active).
In the case of `O=C(Nc1ccc(Oc2ccnc3[nH]ccc23)c(F)c1)c1cccn(-c2ccc(F)cc2)c1=O`, the Potency is reported as “inactive”.
In the case of `CC1=C(C(=O)Nc2cc3cn[nH]c3cc2F)C(c2ccc(Cl)cc2F)N=C(c2ccnc(Cl)c2)N1` (stereo not given), the Potency is reported as “inactive”.
For `CN1[C@H]2CC(OC(=O)[C@@H](CO)c3ccccc3)C[C@H]1[C@H]1O[C@H]12` (stereo not given in full), the Potency was “inactive”.
For `CC(C)C[C@@H](C=O)NC(=O)[C@H](CC(C)C)NC(=O)[C@H](CC(C)C)NC(=O)OCc1ccccc1` (Cbz-Leu-Leu-Leu-aldehyde), the Potency was 0.662 µM (active).
In the case of `CCOC(=O)N1CCN([N+]([O-])=NOc2ccc([N+](=O)[O-])cc2[N+](=O)[O-])CC1`, the Potency is reported as 18.7 µM (active).
With `c1cc(CN2CCCNCCNCCCNCC2)ccc1CN1CCCNCCNCCCNCC1` the Potency was “inactive”.
